Test system: not listed separately
Assay: probe aNog binding to arrayed compounds – biochemical, biotinylated probe, 635/667 nm fluorescence, primary screen (AID 1115);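 note: probe is biotinylated aNog protein used at 0.15 µg/mL for 1 h at 4 C; z-score combines 667 nm fluorescence of each spot with its signal to noise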
Conditions: small-molecule microarray, higher = more signal

Row | Compound | composite z-score
1 | O=C(NCc1ccccc1)[C@@]1(Cc2ccccc2)N=C(c2ccc(OCCCO)cc2)O[C@H]1c1ccccc1 | 1.36
2 | CC(C)(C)OC(=O)CC[C@@]12N=C(c3ccc(OCCCO)cc3)O[C@@H]1c1ccccc1N(CCS(=O)(=O)c1ccccc1)C2=O | -0.335
3 | [N-]=[N+]=NCc1ccccc1[C@@H]1OC(c2ccc(OCCCO)cc2)=N[C@]1(Cc1ccccc1N=[N+]=[N-])C(=O)N1CCOCC1 | 2.35
4 | COCCOC(=O)N1C(=O)[C@@]2(c3cc(C#CC4(O)CCCCCC4)ccc31)[C@H](c1ccc(O)cc1)N1[C@H](c3ccccc3)[C@H](c3ccccc3)OC(=O)[C@H]1[C@@H]2C(=O)Nc1nc2ccccc2s1 | 3.16
5 | COCCOC(=O)N1C(=O)[C@@]2(c3cc(C#CC4=CCCCC4)ccc31)[C@H](C(=O)N1CCc3cc(OC)c(OC)cc3C1)[C@H]1C(=O)O[C@H](c3ccccc3)[C@H](c3ccccc3)N1[C@@H]2c1ccc(OCCO)cc1 | 0.575

Molecular target: Torsin-1A-interacting protein 1 (Homo sapiens) (UniProt Q5JTV8)
Sequence (Q5JTV8 whole entry, looked up): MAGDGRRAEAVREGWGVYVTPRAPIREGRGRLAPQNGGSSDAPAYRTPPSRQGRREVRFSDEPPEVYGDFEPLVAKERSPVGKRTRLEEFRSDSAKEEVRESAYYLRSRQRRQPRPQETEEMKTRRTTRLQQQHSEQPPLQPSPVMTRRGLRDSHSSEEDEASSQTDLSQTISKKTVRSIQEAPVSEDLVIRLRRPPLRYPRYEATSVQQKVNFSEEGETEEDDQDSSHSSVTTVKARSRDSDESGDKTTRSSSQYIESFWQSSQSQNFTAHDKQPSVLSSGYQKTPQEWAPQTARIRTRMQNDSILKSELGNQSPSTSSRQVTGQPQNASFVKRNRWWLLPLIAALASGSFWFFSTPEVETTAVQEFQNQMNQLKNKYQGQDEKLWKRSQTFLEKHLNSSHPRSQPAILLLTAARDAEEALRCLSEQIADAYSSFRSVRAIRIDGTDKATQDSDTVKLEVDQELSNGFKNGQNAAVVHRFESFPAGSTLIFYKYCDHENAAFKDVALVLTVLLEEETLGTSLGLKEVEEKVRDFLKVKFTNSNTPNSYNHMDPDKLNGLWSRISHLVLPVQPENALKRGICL
Assay: compound microarray binding of lysate hLAP1 – cell lysate, small-molecule microarray, COS7 lysate, 635/667 nm fluorescence, primary screen (AID 1116)
Conditions: 635 nm fluorescence, higher = more signal

Row | Compound | composite z-score
6 | O=C1[C@H]2C=C(Br)[C@H](C[C@@H]2c2ccccc2)[C@@]12CO2 | 0.0974
7 | COc1ccc(C#Cc2ccc3c(c2)[C@]2(C(=O)N3)[C@H](c3ccccc3OCCO)N3[C@H](c4ccccc4)[C@H](c4ccccc4)OC(=O)[C@H]3[C@@H]2C(=O)O)cc1 | 1.77
8 | O=C1O[C@H](c2ccccc2)[C@H](c2ccccc2)N2[C@H]1[C@@H](C(=O)N1CCN(c3ncccn3)CC1)[C@]1(C(=O)Nc3ccc(C#CC4=CCCCC4)cc31)[C@H]2c1ccc(O)cc1 | 0.792
9 | C=CC[C@@]1(C(N)=O)N=C(c2ccc(OCCCO)cc2)O[C@@H]1c1ccccc1CN=[N+]=[N-] | 1.91
10 | COC(=O)[C@@]1(Cc2ccccc2)[C@H]2c3cc(C(=O)N4CCCC4)n(Cc4nc5ccccc5[nH]4)c3C[C@H]2CN1C(=O)c1ccccc1 | 2.53
11 | O=C1O[C@H](c2ccccc2)[C@H](c2ccccc2)N2[C@H]1[C@@H](C(=O)O)[C@]1(C(=O)Nc3ccc(C#CC4=CCCCC4)cc31)[C@H]2c1ccccc1OCCO | 0.926
12 | COCCOC(=O)N1C(=O)[C@@]2(c3cc(C#Cc4ccc(OC)cc4)ccc31)[C@H](c1ccccc1OCCO)N1[C@H](c3ccccc3)[C@H](c3ccccc3)OC(=O)[C@H]1[C@@H]2C(=O)N1CCN(c2ncccn2)CC1 | 0.949
13 | C=C/C=C/[C@H]1C(=C)CN([C@@H](Cc2ccccc2)C(=O)OC)[C@@H]1[C@H](O)Cc1ccccc1 | -0.207
14 | C=CCOC(=O)[C@H]1[C@@H]2C(=O)O[C@@H](c3ccccc3)[C@@H](c3ccccc3)N2[C@@H](c2ccc(OCCOC(=O)[C@@H]3C[C@@H]4C(=O)N[C@@H](CCCC[N+](C)(C)C)C(=O)N4[C@@H]3c3ccc(O)cc3)cc2)[C@]12C(=O)Nc1ccccc12 | 0.425
15 | C[C@@H]1ON(c2cccc(C(=O)OC(C)(C)C)c2)[C@H](c2ccc(Br)cc2)[C@H]1C(=O)N1C(=O)OC[C@H]1Cc1ccccc1 | 2.7
16 | O=C1C2C=CC(C(O)c3ccc(F)cc3)N(Nc3ccccc3F)C2C(=O)N1c1ccccc1 (stereo not given) | 0.694
17 | COc1ccc(CCN2C(=O)[C@@]3(Cc4ccccc42)c2ccccc2C(=O)N(Cc2ccccc2C(F)(F)F)[C@H]3c2ccc(CO)cc2)cc1 | 0.0645
18 | COC(=O)[C@@]1(Cc2ccc(OC)cc2)[C@H]2c3cc(C(=O)N4CCCC4)n(Cc4ccsc4Br)c3C[C@H]2CN1C(=O)c1ccccc1 | 0.254
19 | O=C1NC(=O)C2C1C=CC(C(O)Cc1ccccc1)N2Nc1ccc(Cl)cc1Cl (stereo not given) | 0.588
20 | COC(=O)[C@@]1(Cc2ccccc2)[C@H]2c3cc(C(=O)N4CCCC4)n(CC4CC4)c3C[C@H]2CN1C(=O)c1ccccc1 | 0.079
21 | COC(=O)[C@@]1(Cc2ccc(F)cc2)[C@H]2c3cc(C(=O)N4CCCC4)n(Cc4ccc(C)o4)c3C[C@H]2CN1C(=O)c1ccccc1 | 0.11
22 | COc1cc2c(cc1OC)CN(C(=O)[C@H]1[C@@H]3C(=O)O[C@@H](c4ccccc4)[C@@H](c4ccccc4)N3[C@@H](c3ccc(O)cc3)[C@]13C(=O)Nc1ccc(C#CC4=CCCCC4)cc13)CC2 | 0.885
23 | [N-]=[N+]=Nc1ccccc1[C@H]1OC(c2ccc(OCCCO)cc2)=N[C@@]1(Cc1ccccc1)C(=O)O | 0.826

Row | Compound | composite z-score
24 | CC(C)N1C(=O)[C@@]2(Cc3ccccc31)c1ccccc1C(=O)N(C1CCCCC1)[C@H]2c1ccc(CO)cc1 | 0.103
25 | CCOC(=O)[C@H]1C/C=C/C[C@H](C(=O)OCC)C(=O)O[C@H]2[C@@H](OC)O[C@H](CO)[C@@H](OC(=O)Nc3ccc(C#N)cc3)[C@@H]2OC1=O | 1.63
26 | CCCC=C(CCC)[C@@H](NS(=O)(=O)c1cccs1)c1ccc(C(=O)OC)cc1 | 0.554
27 | COC(=O)[C@@]1(Cc2ccc(F)cc2)[C@H]2c3cc(C(=O)N(C)C)n(Cc4nc5ccccc5[nH]4)c3C[C@H]2CN1C(=O)c1ccccc1 | 0.778
28 | CC(C)(C)OC(=O)CC[C@@]1(C(=O)NCC(O)CO)N=C(c2ccc(OCCCO)cc2)O[C@@H]1c1ccccc1N=[N+]=[N-] (stereo not given in full) | 2.29
29 | CCOc1cc(C(O)C2C=CC3C(=O)N(c4ccccc4)C(=O)C3N2Nc2ccccc2)ccc1O (stereo not given) | 0.604
30 | CN1C(=O)C2C=CC(C(O)Cc3ccccc3)N(Nc3ccccc3)C2C1=O (stereo not given) | 0.439
31 | COC(=O)C(CC#Cc1ccc2c(c1)[C@]1(C(=O)N2)[C@H](c2ccc(O)cc2)N2[C@H](c3ccccc3)[C@H](c3ccccc3)OC(=O)[C@H]2[C@@H]1C(=O)Nc1nc2ccccc2s1)C(=O)OC | 1.63
32 | COc1ccc(C(=O)Nc2ccc(CN3C(=O)[C@@]4(O[C@@H](CCO)[C@H]([Si](C)(C)c5ccc(OC)cc5)[C@H]4C)c4ccccc43)cc2)cc1 | 1.12
33 | COCCOC(=O)N1C(=O)[C@@]2(c3cc(C#Cc4ccc(OC)cc4)ccc31)[C@H](C(=O)N1CCCCCCC1)[C@H]1C(=O)O[C@H](c3ccccc3)[C@H](c3ccccc3)N1[C@@H]2c1ccc(OCCO)cc1 | 2.98
34 | O=C1O[C@H](c2ccccc2)[C@H](c2ccccc2)N2[C@H]1[C@@H](C(=O)O)[C@]1(C(=O)Nc3ccc(C#CCCO)cc31)[C@H]2c1ccc(O)cc1 | 0.846
35 | CC(C)(C)C(=O)N[C@@H](c1ccc(Cl)cc1)[C@]1(C)C[C@H]1C1CCCCC1 | 1.94
36 | O=C(NCc1ccccc1)[C@@]1(Cc2ccccc2)N=C(c2ccc(OCCCO)cc2)O[C@H]1c1ccccc1 | 2.02
37 | CC(C)(C)OC(=O)CC[C@@]12N=C(c3ccc(OCCCO)cc3)O[C@@H]1c1ccccc1N(CCS(=O)(=O)c1ccccc1)C2=O | 0.642
38 | [N-]=[N+]=NCc1ccccc1[C@@H]1OC(c2ccc(OCCCO)cc2)=N[C@]1(Cc1ccccc1N=[N+]=[N-])C(=O)N1CCOCC1 | 1.44
39 | COCCOC(=O)N1C(=O)[C@@]2(c3cc(C#CC4(O)CCCCCC4)ccc31)[C@H](c1ccc(O)cc1)N1[C@H](c3ccccc3)[C@H](c3ccccc3)OC(=O)[C@H]1[C@@H]2C(=O)Nc1nc2ccccc2s1 | 1.35
40 | COCCOC(=O)N1C(=O)[C@@]2(c3cc(C#CC4=CCCCC4)ccc31)[C@H](C(=O)N1CCc3cc(OC)c(OC)cc3C1)[C@H]1C(=O)O[C@H](c3ccccc3)[C@H](c3ccccc3)N1[C@@H]2c1ccc(OCCO)cc1 | 0.929
